Assay outcomes (PubChem BioAssay)
Hits are enriched below; roughly 2.5% of the tested compounds scored in any of these assays.
mut p53 SMM = binders of human mutant p53; small molecule microarray binding, anti-GST fluorescence; calls only; 0.4% of 17,000 active; AID 624136;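 active means compounds whose four printed spots each glow above background more than chance allows, each with a p-value under 7%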
c-Myc SMM = binders of human c-Myc; 1.5% of 17,000 active; small molecule microarray, His-c-Myc binding, anti-His fluorescence; P01106; calls only; AID 624141;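 active means spot fluorescence over background with P-value below 7% in all four replicate spots, showing protein binding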
NFkB SMM = NF-kappa-B p105 (human) binding | P19838 | 1.3% of 17,000 active | Small molecule microarray, anti-His fluorescence binding | calls only;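 active means spot fluorescence over background significantly raised, with a chance value under 7% in all four replicate spots of the compound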;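 further: probe protein is his-tagged human p50 processed subunit at 1 µg/ml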
STAT3 binder = binds human STAT3 on microarray; P40763; Small molecule microarray, His-STAT3 binding, anti-His fluorescence; calls only; 0.2% of 17,000 active; AID 624138;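 active means compounds whose four printed spots each show fluorescence over background unusually high for their array block, chance value under 7%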
Target sequence (P40763 whole entry, looked up): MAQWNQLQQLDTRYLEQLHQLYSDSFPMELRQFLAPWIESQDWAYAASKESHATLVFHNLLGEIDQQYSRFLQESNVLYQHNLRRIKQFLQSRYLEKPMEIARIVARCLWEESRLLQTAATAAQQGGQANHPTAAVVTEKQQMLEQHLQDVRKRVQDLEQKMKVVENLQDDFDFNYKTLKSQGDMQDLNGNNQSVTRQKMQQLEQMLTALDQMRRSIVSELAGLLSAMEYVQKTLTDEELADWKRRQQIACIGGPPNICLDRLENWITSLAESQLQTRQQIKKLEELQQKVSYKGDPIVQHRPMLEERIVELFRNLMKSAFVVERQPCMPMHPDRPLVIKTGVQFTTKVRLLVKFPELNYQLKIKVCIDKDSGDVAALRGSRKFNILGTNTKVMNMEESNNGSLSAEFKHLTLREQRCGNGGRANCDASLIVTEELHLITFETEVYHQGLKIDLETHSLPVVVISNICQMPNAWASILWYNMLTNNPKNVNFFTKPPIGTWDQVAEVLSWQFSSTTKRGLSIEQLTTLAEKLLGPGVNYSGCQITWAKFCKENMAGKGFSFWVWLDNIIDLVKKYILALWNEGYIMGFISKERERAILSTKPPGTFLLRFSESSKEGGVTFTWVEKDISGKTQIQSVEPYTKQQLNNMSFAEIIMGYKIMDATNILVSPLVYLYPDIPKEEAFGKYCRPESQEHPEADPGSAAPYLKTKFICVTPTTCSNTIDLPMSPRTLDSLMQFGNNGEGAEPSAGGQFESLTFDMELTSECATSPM
Calls only; – = inactive; + = active, no number.

SMILES	mut p53 SMM	c-Myc SMM	NFkB SMM	STAT3 binder
C[C@H](CO)N1C[C@H](C)[C@@H](CN(C)S(=O)(=O)c2ccccc2)OCCCC[C@H](C)Oc2ccc(N(C)C)cc2C1=O	+	–	–	–
CCC(C)C(O)C(C)(O)/C=C/C1=CC2=C(Cl)C(=O)C(C)(O)C(OC(C)=O)C2CO1 (stereo unspecified)	–	–	–	–
CC1(C)NC(=O)N(CCCOc2ccccc2CO)C1=O	–	–	–	–
CC(=O)Nc1ccccc1C(=O)OCc1cccc(C(=O)c2ccccc2)c1	–	–	–	–
CSc1cccc(NC(=O)CNS(=O)(=O)c2c(C)cc(C)cc2C)c1	–	–	–	–
O=C(CSc1ncn[nH]1)Nc1ccc(-c2nc3ccccc3s2)cc1	–	–	–	–
Cc1cc(NC(=O)c2cc3nc(-c4cccs4)cc(C(F)(F)Cl)n3n2)n(-c2ccccc2)n1	–	–	–	–
CC(C)NC(=O)Nc1ccc2c(c1)C(=O)N([C@@H](C)CO)C[C@H](C)[C@@H](CN(C)C(=O)Nc1ccccc1)OCCCC[C@@H](C)O2	–	+	+	–
CCOc1cc(C(=O)O)cc(I)c1OCC(=O)O	–	+	+	–
CC(O)CNS(=O)(=O)c1cccc([N+](=O)[O-])c1 (stereo unspecified)	–	–	–	–
CCc1cccc(C)c1NC(=O)CSc1nnc(-c2ccc(C)cc2)n1C	–	–	–	–
Cc1noc(C)c1S(=O)(=O)Nc1ccc2c(c1)CC(=O)N([C@H](C)CO)C[C@@H](C)[C@@H](CN(C)Cc1ccc(-c3ccccc3)cc1)O2	–	+	–	+
O=C(CCSc1nc2ccccc2s1)Nc1ccccc1Cl	–	–	–	–
C[C@@H]1CN([C@H](C)CO)C(=O)c2cc(NC(=O)Nc3ccc4c(c3)OCO4)ccc2O[C@@H]1CN(C)CC1CCCCC1	+	–	–	–
C=CCN1Cc2ccccc2[C@@H]2OC(c3ccc(OCCCO)cc3)=N[C@]2(CCC(=O)OC(C)(C)C)C1=O	–	–	+	–
C[C@@H]1CCCCO[C@@H](CN(C)C(=O)Nc2cccc3ccccc23)[C@H](C)CN([C@H](C)CO)C(=O)c2cc(NC(=O)c3ccncc3)ccc2O1	–	+	+	–
O=C(COc1ccc(Br)cc1)Nc1cccc(-c2nc3ccccc3o2)c1	–	–	–	–
O=C(NCCN1CCOCC1)C(=O)Nc1cccc(F)c1	–	–	–	–
Cc1noc(C)c1S(=O)(=O)N(C)C[C@H]1OCCCC[C@H](C)Oc2ccc(N(C)C)cc2C(=O)N([C@@H](C)CO)C[C@@H]1C	+	–	–	–
C[C@H](CO)N1C[C@H](C)[C@H](CN(C)S(C)(=O)=O)OCCCC[C@H](C)Oc2ccc(NS(=O)(=O)c3ccccc3)cc2C1=O	–	–	+	–
COc1cc(CCC(O)CC(O)CCc2ccc(O)c(OC)c2)ccc1O (stereo unspecified)	–	–	–	–
C=CCOC(=O)[C@H]1[C@@H]2C(=O)O[C@@H](c3ccccc3)[C@@H](c3ccccc3)N2[C@@H](c2ccc(OCCOC(=O)[C@@H]3C[C@@H]4C(=O)N5CCC[C@H]5C(=O)N4[C@@H]3c3cccc(OCCO)c3)cc2)[C@]12C(=O)Nc1ccc(I)cc12	–	–	+	–
COc1ccc(-c2csc3ncn(CC(=O)Nc4sc5c(c4C#N)CCC5)c(=O)c23)cc1OC	–	–	–	–
CC(=O)Nc1cccc(NC(=S)NCc2ccco2)c1	–	–	–	–
C=C1[C@H](O)C[C@H]2[C@@H](/C=C(\C)C(=O)[C@@]3(O)C[C@H](C)[C@H](O)[C@@H]3[C@H]1O)C2(C)C	–	–	–	–
SMILES	mut p53 SMM	c-Myc SMM	NFkB SMM	STAT3 binder
C[C@H](CO)N1C[C@H](C)[C@H](CN(C)C(=O)CCC(F)(F)F)OCCCC[C@H](C)Oc2ccc(NS(=O)(=O)c3ccccc3)cc2C1=O	–	+	+	–
Cc1c(CC(=O)O)c(=O)oc2cc(OCC(=O)O)ccc12	–	+	–	–
C[C@H]1CCCCO[C@@H](CN(C)C(=O)C2CCCCC2)[C@@H](C)CN([C@@H](C)CO)C(=O)c2cc(NC(=O)c3ccncc3)ccc2O1	–	–	–	–
CCC(C)C(NC(=O)C(C)(C)NC(=O)C(C)(CC)NC(=O)C(N)Cc1c[nH]c2ccccc12)C(=O)NC(=O)CCC(NC(C)=O)C(=O)O (stereo unspecified)	–	–	–	–
CC(C)NC(=O)Nc1ccc2c(c1)C(=O)N([C@@H](C)CO)C[C@H](C)[C@@H](CN(C)Cc1ccccc1)OCCCC[C@H](C)O2	–	+	+	–
CCOC(=O)c1c(NC(=O)CN2CCOCC2)sc(C(C)=O)c1C	–	–	–	–
